# Experimental data reported in PubChem BioAssay (NCATS).
# Inconclusive results are not listed. Where a call stands in place of a potency, no number is given. Calls of active or inactive are those of the source. Unless noted, calls come from the whole dose curve; as a rule, active = well fitted inhibition curve with a large enough effect; inconclusive = small, poorly fitted or top-dose-only effect; inactive = flat fitted curve, though single readings scatter.
# Experiments:
# [1] = qHTS drug screen for cell cycle checkpoint inhibitors in PARPi-resistant BRCA-mutant ovarian cancer cell lines. (AID 1963452; calls by dose curve; note: potency is the fitted concentration of half-maximal effect); conditions: PEO1/OlaR viability, CellTiter-Glo luminescence, 96 h; for Z-AUC: stronger effect = lower value
# Outline: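 PEO1, PEO4 and PEO1/OlaR ovarian cancer cells, 600 per well, exposed 96 h at 37C to a dilution series. Viability read by CellTiter-Glo luminescence, normalized to DMSO and empty wells; activity summarized as Z-AUC.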
# [2] = qHTS for identification of novel therapeutic agents for treatment of microphthalmiaassociated transcription factor (MiT) renal cell carcinoma (RCC) (AID 1963991; calls by dose curve; note: potency is the fitted concentration of half-maximal effect); conditions: CellTiter-Glo, 48 h; for z-score: stronger effect = lower value
# Outline: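 Three TFE3-fusion RCC lines (UOK109, UOK124, UOK145), 500 cells/well in complete medium, were treated with MIPE 4.0 compounds for 48 hours at 37 C. Viability was by CellTiter-Glo luminescence, normalized to DMSO (100%) and empty wells (0%); curves fitted over 11 concentrations.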
# [3] = qHTS profiling for inhibitors of Plasmodium falciparum proliferation (AID 504749); note: nearly all actives have a fitted effect of over 60% in size; conditions: P. falciparum in erythrocytes, SYBR Green DNA, 72 h
# Outline: (§1)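 Three-day growth assay of blood-stage parasites in erythrocytes (0.3% parasitemia, 2.5% hematocrit) at 37 C, 5% CO2, quantified by SYBR Green DNA staining after overnight detergent lysis.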
# 3D7 = assay: as above; conditions: P. falciparum in erythrocytes, SYBR Green DNA, 72 h; series mostly up to 28.7 µM
# Outline: as §1
# 7G8 = assay: as above; conditions: P. falciparum in erythrocytes, SYBR Green DNA, 72 h; series mostly up to 28.7 µM
# Outline: as §1
# AA1029 = assay: as above; conditions: P. falciparum in erythrocytes, SYBR Green DNA, 72 h; series mostly up to 28.7 µM
# Outline: as §1
# AS120 = assay: as above; conditions: P. falciparum in erythrocytes, SYBR Green DNA, 72 h; series mostly up to 28.7 µM
# Outline: as §1
# ATS189 = assay: as above; conditions: P. falciparum in erythrocytes, SYBR Green DNA, 72 h; series mostly up to 28.7 µM
# Outline: as §1
# ATS95 = assay: as above; conditions: P. falciparum in erythrocytes, SYBR Green DNA, 72 h; series mostly up to 28.7 µM
# Outline: as §1
# C2A = assay: as above; conditions: P. falciparum in erythrocytes, SYBR Green DNA, 72 h; series mostly up to 28.7 µM
# Outline: as §1
# CP185 = assay: as above; conditions: P. falciparum in erythrocytes, SYBR Green DNA, 72 h; series mostly up to 28.7 µM
# Outline: as §1
# CP191 = assay: as above; conditions: P. falciparum in erythrocytes, SYBR Green DNA, 72 h; series mostly up to 28.7 µM
# Outline: as §1
# CP192 = assay: as above; conditions: P. falciparum in erythrocytes, SYBR Green DNA, 72 h; series mostly up to 28.7 µM
# Outline: as §1
# CP201 = assay: as above; conditions: P. falciparum in erythrocytes, SYBR Green DNA, 72 h; series mostly up to 28.7 µM
# Outline: as §1
# CP211 = assay: as above; conditions: P. falciparum in erythrocytes, SYBR Green DNA, 72 h; series mostly up to 28.7 µM
# Outline: as §1
# CP215 = assay: as above; conditions: P. falciparum in erythrocytes, SYBR Green DNA, 72 h; series mostly up to 28.7 µM
# Outline: as §1
# CP217 = assay: as above; conditions: P. falciparum in erythrocytes, SYBR Green DNA, 72 h; series mostly up to 28.7 µM
# Outline: as §1
# CP194 = assay: as above; conditions: P. falciparum in erythrocytes, SYBR Green DNA, 72 h; series mostly up to 28.7 µM
# Outline: as §1
# CP203 = assay: as above; conditions: P. falciparum in erythrocytes, SYBR Green DNA, 72 h; series mostly up to 28.7 µM
# Outline: as §1
# [4] = measured here: PEO1 parental Z-AUC
# [5] = TFE3-RCC UOK109 viability, measured here: UOK109 Z-AUC
# [6] = TFE3-RCC viability, measured here: UOK124 Z-AUC
# [7] = TFE3-RCC viability, measured here: UOK145 Z-AUC
# [8] = at 28.7 µM (top of the series), parasite line A
# [9] = at 28.7 µM (top of the series), parasite line B
structure (smiles),measurement,setting,value
CCCCCCCCCCCCCCCCCCCCCCO,Z-AUC,[1],0.761 (inactive)
same,Z-AUC,[1]; [4],0.472
same,Z-AUC,[1]; measured here: PEO4 Z-AUC,0.414
same,z-score,[2]; [5],0.385
same,z-score,[2]; [6],0.0399
same,z-score,[2]; [7],0.476
same,"activity, negative = inhibition",[3]; [8],-0.041% (inactive)
same,"activity, negative = inhibition",[3]; [9],-11.9% (inactive)
same,Potency,3D7,inactive
same,Potency,7G8,inactive
same,Potency,AA1029,inactive
same,Potency,AS120,inactive
same,Potency,ATS189,inactive
same,Potency,ATS95,inactive
same,Potency,C2A,inactive
same,Potency,CP185,inactive
same,Potency,CP191,inactive
same,Potency,CP192,inactive
same,Potency,CP201,inactive
same,Potency,CP211,inactive
same,Potency,CP215,inactive
same,Potency,CP217,inactive
CN1C(C(=O)Nc2ccccn2)=C(O)c2sccc2S1(=O)=O,Z-AUC,[1],1.5 (inactive)
same,Z-AUC,[1]; [4],1.16
same,Z-AUC,[1]; measured here: PEO4 Z-AUC,1.02
same,z-score,[2]; [5],1.14
same,z-score,[2]; [6],0.504
same,z-score,[2]; [7],0.557
same,"activity, negative = inhibition","[3]; at 12.8 µM (top of the series), parasite line A",-2.2% (inactive)
same,"activity, negative = inhibition","[3]; at 12.8 µM (top of the series), parasite line B",-4.64% (inactive)
same,Potency,3D7,inactive
same,Potency,7G8,inactive
same,Potency,AA1029,inactive
same,Potency,AS120,inactive
same,Potency,ATS189,inactive
same,Potency,ATS95,inactive
same,Potency,C2A,inactive
same,Potency,CP185,inactive
same,Potency,CP191,inactive
same,Potency,CP192,inactive
same,Potency,CP194,inactive
same,Potency,CP201,inactive
same,Potency,CP203,inactive
same,Potency,CP211,inactive
same,Potency,CP215,inactive
same,Potency,CP217,inactive
Nc1ccn([C@@H]2O[C@H](CO)[C@@H](O)C2O)c(=O)n1 (some centres undefined),Z-AUC,[1],-1.18 (inactive)
same,Z-AUC,[1]; [4],-1.27
same,Z-AUC,[1]; measured here: PEO4 Z-AUC,-0.431
same,z-score,[2]; [5],0.798
same,z-score,[2]; [6],0.809
same,z-score,[2]; [7],0.948
same,"activity, negative = inhibition",[3]; [8],12.2% (inactive)
same,"activity, negative = inhibition",[3]; [9],0.749% (inactive)
same,Potency,3D7,inactive
same,Potency,7G8,inactive
same,Potency,AA1029,inactive
same,Potency,AS120,inactive
same,Potency,ATS189,inactive
same,Potency,ATS95,inactive
same,Potency,C2A,inactive
same,Potency,CP185,inactive
same,Potency,CP191,inactive
same,Potency,CP192,inactive
same,Potency,CP194,inactive
same,Potency,CP201,inactive
same,Potency,CP203,inactive
same,Potency,CP211,inactive
same,Potency,CP215,inactive
same,Potency,CP217,inactive
CC(C)(S)[C@@H](N)C(=O)O,Z-AUC,[1],0.193 (inactive)
same,Z-AUC,[1]; [4],0.891
same,Z-AUC,[1]; measured here: PEO4 Z-AUC,1.3
same,z-score,[2]; [5],0.813
same,z-score,[2]; [6],0.506
same,z-score,[2]; [7],1.37
same,"activity, negative = inhibition",[3]; [8],1.57% (inactive)
same,"activity, negative = inhibition",[3]; [9],-13.2% (inactive)
same,Potency,3D7,inactive
same,Potency,7G8,inactive
same,Potency,AA1029,inactive
same,Potency,AS120,inactive
same,Potency,ATS189,inactive
same,Potency,ATS95,inactive
same,Potency,C2A,inactive
same,Potency,CP185,inactive
same,Potency,CP191,inactive
same,Potency,CP194,inactive
same,Potency,CP201,inactive
same,Potency,CP211,inactive
same,Potency,CP215,inactive
same,Potency,CP217,inactive
CC(=O)O[C@H]1C(=O)[C@@]2(C)C([C@H](OC(=O)c3ccccc3)[C@]3(O)C[C@H](OC(=O)[C@H](O)[C@@H](NC(=O)c4ccccc4)c4ccccc4)C(C)=C1C3(C)C)[C@]1(OC(C)=O)CO[C@@H]1C[C@@H]2O (some centres undefined),Potency,[1],7.8 nM (active)
same,Z-AUC,[1]; [4],-2.74
same,Z-AUC,[1]; measured here: PEO4 Z-AUC,-3.15
same,Potency,"[2]; TFE3-RCC UOK109 viability, active = Z-AUC below -0.8 in all three lines",41.8 nM (active)
same,z-score,[2]; [5],-1.4
same,z-score,[2]; [6],-1.86
same,z-score,[2]; [7],-1.46
CC1(C)NC(=O)N(c2ccc([N+](=O)[O-])c(C(F)(F)F)c2)C1=O,Z-AUC,[1],1.11 (inactive)
same,Z-AUC,[1]; [4],0.722
same,Z-AUC,[1]; measured here: PEO4 Z-AUC,0.784
same,"activity, negative = inhibition",[3]; [8],-1.6% (inactive)
same,"activity, negative = inhibition",[3]; [9],7.49% (inactive)
same,Potency,3D7,inactive
same,Potency,7G8,inactive
same,Potency,AA1029,inactive
same,Potency,AS120,inactive
same,Potency,ATS189,inactive
same,Potency,ATS95,inactive
same,Potency,C2A,inactive
same,Potency,CP185,inactive
same,Potency,CP191,inactive
same,Potency,CP192,inactive
same,Potency,CP194,inactive
same,Potency,CP201,inactive
same,Potency,CP211,inactive
same,Potency,CP215,inactive
same,Potency,CP217,inactive
